Bioassay records deposited in PubChem BioAssay by National Center for Advancing Translational Sciences (NCATS).
Pol kappa inh-1 = inhibitors of human DNA polymerase kappa; Q9UBT6; purified Pol kappa, fluorescent DNA synthesis assay, 10 min; Potency, µM (titrated, usually from 107 µM), for the others: top-dose activity, negative = inhibition, most hits filed as inhibitors; hit rate 0.53% among 400,000; further: potency means the concentration at half of the fitted maximal effect; on the % scale 0 is the no-effect control and ±100 the full control effect
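Readout: fluorescence, taken kinetically at 0 and 10 min. Conditions: 10 nM Pol kappa, 15 min RT compound preincubation, 50 nM substrate final. Controls: enzyme-free buffer wells.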
Pol eta inh-1 = inhibitors of human DNA polymerase eta. Potency, µM (highest dose often 114 µM), without a hit: at the top dose activity change, negative = inhibition, usual class: inhibitors. recombinant Pol eta, fluorescent DNA replication assay. AID 588591. hit rate 1.2% among 390,000; further: potency means the concentration at half of the fitted maximal effect; on the % scale 0 is the no-effect control and ±100 the full control effect
Target sequence (Q9Y253 whole entry, looked up): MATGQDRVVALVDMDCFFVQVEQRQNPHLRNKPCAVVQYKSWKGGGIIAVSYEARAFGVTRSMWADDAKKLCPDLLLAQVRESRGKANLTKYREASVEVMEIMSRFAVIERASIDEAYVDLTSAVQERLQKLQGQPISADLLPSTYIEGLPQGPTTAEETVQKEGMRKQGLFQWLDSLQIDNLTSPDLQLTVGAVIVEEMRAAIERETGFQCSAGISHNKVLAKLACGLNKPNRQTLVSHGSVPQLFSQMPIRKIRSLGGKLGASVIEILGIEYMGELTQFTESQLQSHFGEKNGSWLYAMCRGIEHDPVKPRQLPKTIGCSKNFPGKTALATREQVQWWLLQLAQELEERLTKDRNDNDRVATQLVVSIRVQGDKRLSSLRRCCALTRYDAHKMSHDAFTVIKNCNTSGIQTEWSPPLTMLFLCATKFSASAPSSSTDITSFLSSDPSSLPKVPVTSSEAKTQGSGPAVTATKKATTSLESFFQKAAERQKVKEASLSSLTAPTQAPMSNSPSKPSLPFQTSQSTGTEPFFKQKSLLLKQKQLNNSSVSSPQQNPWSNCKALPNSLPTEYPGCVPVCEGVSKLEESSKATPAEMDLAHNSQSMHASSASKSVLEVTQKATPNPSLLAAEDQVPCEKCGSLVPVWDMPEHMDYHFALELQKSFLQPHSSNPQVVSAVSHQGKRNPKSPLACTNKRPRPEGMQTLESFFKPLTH
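Pol eta at 10 nM preincubated with compounds 15 min at room temperature; reaction started with fluorescent substrate (50 nM final) and read kinetically at 0 and 10 min.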
Pol iota inh = blocks human DNA polymerase iota activity; Q9UNA4; Potency, µM (series often up to 115 µM), for the others: at the highest dose activity, negative = inhibition, usual class: inhibitors; Pol iota fluorescent replication assay, 10 min; hit rate 1% among 390,000; further: potency means the concentration at half of the fitted maximal effect
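Pol iota at 10 nM preincubated 15 min with compounds at room temperature; reaction started with fluorescent substrate, 50 nM final. Fluorescence read kinetically at 0 and 10 min; buffer-only wells as negative control.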
TDP1 inh = TDP1 (human) enzyme inhibition. Q9NUW8. recombinant TDP1, AlphaScreen DNA substrate cleavage. Potency, µM (top dose mostly 130 µM), without a hit: at the top dose activity change, negative = inhibition, hits mostly inhibitors. hit rate 0.28% among 350,000. AID 485290; further: potency means the concentration at half of the fitted maximal effect; on the % scale 0 is the no-effect control and ±100 the full control effect; nearly all actives have a fitted effect of over 40% in size
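Compounds were preincubated with Tdp1 (1 nM final) for 15 min at room temperature before substrate (15 nM final) started a 5 min reaction; beads (10 ug/ml final) were then added for 10 min before AlphaScreen detection.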
FEN1 inhibitor = inhibitors of human flap endonuclease 1; P39748; Potency, µM (top dose mostly 114 µM), without a hit: at the highest dose activity change, negative = inhibition, usual class: inhibitors; hit rate 0.35% among 390,000; Recombinant FEN1 flap cleavage, fluorescence, 15 min; further: potency means the concentration at half of the fitted maximal effect; on the % scale 0 is the no-effect control and ±100 the full control effect; nearly all actives have a fitted effect of over 65% in size
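Reaction started by adding substrate (50 nM final) to 10 nM enzyme after 15 min room-temperature compound preincubation. Reads at 0 and 15 min, with data normalized and fitted to a four-parameter Hill equation.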
Pol beta inh = DNA polymerase beta (human) inhibition; P06746; Pol beta primer extension/strand displacement, fluorescence kinetic; Potency, µM (doses to about 114 µM), for inactives: at the top dose activity change, negative = inhibition, actives largely listed as inhibitors; hit rate 1.3% among 340,000; further: potency means the concentration at half of the fitted maximal effect; on the % scale 0 is the no-effect control and ±100 the full control effect
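Reaction started by 50 nM substrate onto compound-treated Pol beta (10 nM, 15 min preincubation, room temperature); plates read at 0 min and 10 min. Normalized concentration-effect data fitted by four-parameter Hill equation.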
Pol iota confirm = Confirm cherry-picked inhibitors of human polymerase iota; shares compounds with Pol kappa inh-1; Pol iota primer extension, TAMRA/BHQ fluorescence; Potency, µM, hits mostly inhibitors; hit rate 77% among 1,500; AID 720496; further: potency means the concentration at half of the fitted maximal effect
GALK inh confirm = confirmation of human galactokinase (GALK) inhibitors. shares compounds with Pol eta inh-1. purified GALK, Kinase-Glo ATP depletion luminescence. Potency, µM (highest dose often 115 µM), for inactives: at the highest dose activity, negative = inhibition, actives largely listed as inhibitors. hit rate 70% among 150
GALK redox cs = counter-screen for GALK inhibitors: redox cycling H2O2 generation | shares compounds with Pol eta inh-1 | Potency, µM (titrated, usually from 115 µM), for inactives: at the highest dose activity change, negative = H2O2 signal, hits mostly inhibitors | hit rate 40% among 150 | Phenol red-HRP H2O2 redox cycling, absorbance 600 nm
HEK293 tox = HEK-293 cytotoxicity, GALK inhibitor secondary; HEK-293 viability, ATP luminescence (CellTiter-Glo), 24/48 h; Potency, µM (doses to about 46.1 µM), for the others: at the highest dose activity change, negative = cytotoxicity, most hits filed as inhibitors; shares compounds with Pol eta inh-1; hit rate 10% among 170; further: potency means the concentration at half of the fitted maximal effect; on the % scale 0 is the no-effect control and ±100 the full control effect
Pol kappa inh-2 = confirmation of human DNA polymerase kappa inhibitors; shares compounds with Pol eta inh-1; purified Pol-kappa, fluorescent strand-displacement substrate; Potency, µM, actives largely listed as inhibitors; hit rate 76% among 920; further: potency means the concentration at half of the fitted maximal effect
Pol eta inh-2 = Pol eta (human) inhibition, cherry-pick confirmation; shares compounds with Pol eta inh-1; hit rate 64% among 2,600; AID 720502; Pol eta primer extension, TAMRA/BHQ fluorescence, 10 min; Potency, µM, most hits filed as inhibitors; further: potency means the concentration at half of the fitted maximal effect
The depositor's hits bear a star; ? = inconclusive; / = no result shown; [ ] = remark or other dose. In the library only some 2.4% were active in any assay of this set; here they are far more common. The call rests on the fitted dose curve; in most records, active means well fitted curve in the direction sought with a large enough effect; inconclusive means small, poorly fitted or top-dose-only effect, or another doubt; inactive means no such curve, though single readings can be large; an effect the other way counts as inactive or inconclusive.

SMILES	Pol kappa inh-1	Pol eta inh-1	Pol iota inh	TDP1 inh	FEN1 inhibitor	Pol beta inh	Pol iota confirm	Pol eta inh-2	others
C[n+]1cccc2c(Br)ccc([O-])c21	-37%	20µM*	?	-5%	1%	28µM*	19*	24*	GALK inh confirm=47µM*;GALK redox cs=21µM*;HEK293 tox=-7%
CCCCNc1ccc(/C=C2\C=Cc3ccccc32)cc1	-9%	/	24%	/	-1%	/	/	/
C=CCN1C(=O)/C(=C/c2ccc(OC(C)=O)c(OCC)c2[N+](=O)[O-])SC1=S	?	20µM*	28%	-1%	-20%	?	75*	67*	GALK inh confirm=?;GALK redox cs=42µM*;HEK293 tox=?
CC[N+](CC)(CC)CCOc1ccc(/C=C\c2ccccc2)cc1	-7%[19.4 µM]	/	/	10%[56.1 µM]	/	/	/	/
O=C(CSc1nnc(SCc2ccccc2)s1)N/N=C/C=C/c1ccco1	25µM*	2.8µM*	14µM*	-14%	?	10µM*	15*	19*	Pol kappa inh-2=15*
N#C/C(=C\c1ccc(-c2ccc(C(=O)O)cc2)o1)C(=O)Nc1ccc(F)cc1	56µM*	5.6µM*	10µM*	/	45µM*	?	27*	27*
Cn1c(SCC(=O)N/N=C/C=C/c2ccco2)nc2ccccc21	79µM*	14µM*	35µM*	?	?	22µM*	67*	76*
COc1cccc(-c2ccc3nnc(SCC(=O)Nc4ccc(NC(C)=O)cc4)n3n2)c1	-11%	?	?	/	-27%	/	?	?
O=C1/C(=C/c2ccco2)SC(=S)N1CC1CCCO1 (stereo not given)	89µM*	50µM*	22µM*	-5%	-23%	13µM*	?	67*	Pol kappa inh-2=42*
O=C(Nc1cccc(F)c1)N1CCCC2(CCN(C(=O)c3cc(C(F)(F)F)cc(C(F)(F)F)c3)CC2)C1	-9%[60.1 µM]	/	/	/	/	/	/	/
CCCCC(CC)CNC(=O)CCCc1nnc2n(CCC)c(=O)c3sccc3n12 (stereo not given)	4%	-19%	2%	0%	-9%	12%	/	/
O=C(Nc1ccc(-c2nc3ccc(NC(=O)c4cccs4)cc3[nH]2)cc1)c1cccs1	?	?	20µM*	-9%	?	10µM*	38*	67*
NC(=O)C1CCN(C2=C(Cl)C(=O)c3ccccc3C2=O)CC1	-9%	6.3µM*	2.8µM*	-5%	?	?	42*	21*	GALK inh confirm=19µM*;GALK redox cs=24µM*;HEK293 tox=?
O=C(CCCCCN1C(=O)c2cccc3cccc(c23)C1=O)NO	-8%[60.1 µM]	/	/	7%	/	/	/	/
COc1cccc(CNc2nc(Cl)nc3nc[nH]c23)c1	-12%	/	-13%	0%	2%	/	/	/
Cc1cc2c(s1)c1cnn(Cc3ccc(C)c(F)c3F)c(=O)c1n2C	/	/	/	-14%	/	/	/	/
O=C(Nc1ccccc1)c1oc2ccccc2c1NC(=O)C1CC1	-7%	-26%	29%	2%	8%	9%	/	/
O=C(CCN1C(=O)/C(=C/c2ccco2)SC1=S)Nc1ccc(O)cc1C(=O)O	?	5.6µM*	4.5µM*	/	35µM*	22µM*	47*	30*	Pol kappa inh-2=13*
COc1ccc(/C=C/c2ccnc3ccccc23)c(OC)c1	-17%	/	7%	/	-6%	/	/	/
O=C1/C(=C\c2cc(Cl)c(O)c(Cl)c2)SC(=S)N1Cc1ccccc1	-28%	50µM*	10µM*	/	50µM*	?	84*	/	GALK inh confirm=27µM*;GALK redox cs=5%;HEK293 tox=?
CCOC(=O)c1nn(-c2ccccc2)c(=O)c2c(N)scc12	-1%	?	?	4%	-20%	-8%	/	/
CC(C)S(=O)(=O)N1CCN(c2nc(-c3cccs3)nc3ccccc23)CC1	-21%	/	2%	0%	-6%	/	/	/
NC1=C(Cl)C(=O)c2ccc(S(N)(=O)=O)cc2C1=O	-19%	10µM*	4µM*	/	0%	/	75*	38*
COC(=O)/C=C1/SC(=NC(=O)c2cccc([N+](=O)[O-])c2)NC1=O	4%	-16%	7%	3%	3%	-19%	/	/
CC(=O)Nc1ccc(C(=O)/C=C/c2ccco2)cc1	45µM*	25µM*	?	/	?	25µM*	?	38*
SMILES	Pol kappa inh-1	Pol eta inh-1	Pol iota inh	TDP1 inh	FEN1 inhibitor	Pol beta inh	Pol iota confirm	Pol eta inh-2	others
COc1ccc(/C=C/C(=O)NC(=S)Nc2ccc(S(=O)(=O)Nc3cc(C)on3)cc2)cc1	-6%	?	?	10%	4%	-15%	/	/
CN(C)c1ccc(/C=C2\CCC/C(=C\c3ccccc3)C2=O)cc1	1%	?	?	4%	-20%	0%	/	/
O=C1C(Cl)=C(NC(=O)c2ccccc2)C(=O)C(Cl)=C1NC(=O)c1ccccc1	-12%	-10%	1.6µM*	/	79µM*	-12%	24*	85*
CCOc1ccccc1NC(=O)C1CCCN1S(=O)(=O)c1ccc2nc(-c3ccccc3)[nH]c2c1 (stereo not given)	-20%	-10%	?	5%	-18%	?	/	/
O=C(O)/C(=C\c1ccc(Cl)c([N+](=O)[O-])c1)c1ccc(S(=O)(=O)N2CCCC2)s1	?	22µM*	40µM*	-14%[56.1 µM]	-18%	/	?	?	Pol kappa inh-2=?
COc1cc(/C=C2/C(=N)N3C=CSC3=NC2=O)ccc1OCCCOc1c(C)cccc1C	-10%	-6%	6%	7%	-14%	?	/	/
O=C(/C=C/c1ccco1)N1CCN(c2ccc(F)cc2)CC1	5%	-19%	-27%	/	10%	?	/	/
